Laboratory results reported in PubChem BioAssay AID720517 (National Center for Advancing Translational Sciences (NCATS), 2013).
Results filed as inconclusive are left out. Entries that show only a call come without a potency. Calls of active or inactive are those of the source. The call rests on the fitted dose curve; in most records, active means well fitted activation curve with a large enough effect; inconclusive means small, poorly fitted or top-dose-only effect; inactive means flat fitted curve, though single readings scatter.

Assay: qHTS for Inhibitors of Cell Surface uPA Generation: FP59 Counterscreen for Cherry-picked Compounds
Settings: FP59 anthrax toxin cytotoxicity counterscreen, cells; series mostly up to 115 µM

| Compound | Potency |
| --- | --- |
| C=CCn1c(C)cc(C(=O)COC(=O)/C=C/c2cccc(OC)c2)c1C | inactive |
| COc1cc(SC)ccc1C(=O)OCc1nc2ccsc2c(=O)[nH]1 | inactive |
| O=C1[C@H]2[C@@H](c3ccc(F)cc3)N3C(=O)N(c4ccccc4)C(=O)[C@@]3(Cc3ccc(Cl)cc3)[C@H]2C(=O)N1C1CCCCC1 | inactive |
| CCCCn1c(-c2cccnc2)nc2cc3[nH]c(=O)c(C(C)C)nc3cc21 | inactive |
| O=C(O)CC1(CC(=O)NCc2ccc(Cl)cc2)CCCCC1 | inactive |
| Cc1cccc(C(=O)Nc2cc(=O)n(C)c(=O)n2C)c1 | inactive |
| COc1ccc(CCNC(=O)COC(=O)CNS(=O)(=O)c2ccc(SC)c([N+](=O)[O-])c2)cc1 | inactive |
| COc1ccccc1N1CCN(CC(=O)c2c(C)[nH]c3ccccc23)CC1 | inactive |
| COc1cccc(CNC(=O)C2CCCN(S(=O)(=O)c3ccc4c(c3)C(C)(C)C(=O)N4C)C2)c1 (configuration not stated) | inactive |
| Cc1cccn2c(CNCC(C)Oc3cccnc3)c(C(=O)N3CCOCC3)nc12 (configuration not stated) | inactive |
| CS(=O)(=O)N1CCC(C(=O)Nc2ccccc2)CC1 | inactive |
| Cc1ccc2cc(C=O)c(Cl)nc2c1 | inactive |
| Cc1ccc(C(=O)NC(=S)Nc2ccc3[nH]c(=O)[nH]c3c2)c(C)c1 | inactive |
| Cc1ccc2[nH]c(CN3CCN(C)C(CCO)C3)c(C)c2c1 (configuration not stated) | inactive |
| NC(=O)c1cc2c3ccccc3ccn2c1-c1ccccc1 | inactive |
| Cc1nc2ncccn2c1-c1csc(Nc2ccc(S(N)(=O)=O)cc2)n1 | inactive |
| COc1ccc(C2=NS(=O)(=O)N(C)C(C(=O)NCc3ccccn3)=C2)cc1 | inactive |
